# Measured values: the supplement of paper PMC6992640
# ± gives the standard deviation of the averaged measurements.
# Legend:
# Assay in all cases: cell viability (% of vehicle); higher = less cytotoxic
# Conditions in all cases: 10 µM; 72 h
# HCI01 = test system: HCI01 (cells of a triple-negative basal-like breast cancer xenograft)
# HCI03 = test system: HCI03 (cells of an ER-positive luminal breast cancer xenograft)
# HCI09 = test system: HCI09 (cells of a triple-negative luminal androgen receptor type breast cancer xenograft)
# HCI11 = test system: HCI11 (cells of an ER-positive luminal breast cancer xenograft)
# HCI13 = test system: HCI13 (cells of an ER-positive luminal breast cancer xenograft)
# HCI16 = test system: HCI16 (cells of a triple-negative basal-like breast cancer xenograft)
# UCD52 = test system: UCD52 (cells of a triple-negative basal-like breast cancer xenograft)
# WHIM2 = test system: WHIM2 (cells of a triple-negative basal-like breast cancer xenograft)
# WHIM30 = test system: WHIM30 (cells of a triple-negative basal-like breast cancer xenograft)
# 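Also: PDX cells carrying CMV promoter-driven luciferase, viability read as total photon flux per second by IVIS imaging following D-luciferin, vehicle control 0.1% DMSO.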
Compound,cell viability (HCI01),cell viability (HCI03),cell viability (HCI09),cell viability (HCI11),cell viability (HCI13),cell viability (HCI16),cell viability (UCD52),cell viability (WHIM2),cell viability (WHIM30)
CN1CCC(=C2c3ccccc3CC(=O)c3sccc32)CC1.O=C(O)C=CC(=O)O [Ketotifen Fumarate],120 ± 23,125,135 ± 31,102,135 ± 13,173,95.4 ± 4.4,84.4 ± 3.9,154 ± 5.5
C[N+]1(C)CCC(OC(=O)C(O)(c2ccccc2)C2CCCC2)C1.[Br-] (configuration not stated) [Glycopyrrolate],110 ± 5.3,152,123 ± 51,99.3,117 ± 12,94.8,95.6 ± 5.1,100 ± 5.2,83.6 ± 6.5
O=C([O-])c1ccccc1O.[Na+] [Sodium salicylate],96.1 ± 24,121,100 ± 7.2,91.4,107 ± 12,124,85.6 ± 3.5,89.1 ± 15,94.4 ± 3.4
Cc1cc(=O)n(-c2ccccc2)n1C [Antipyrine],110 ± 15,131,101 ± 10,103,88.6 ± 1.1,95.9,98.2 ± 7.5,106 ± 30,125 ± 11
O=C1CCc2cc(OCCCCc3nnnn3C3CCCCC3)ccc2N1 [Cilostazol],133 ± 7.6,125,78.2 ± 12,106,126 ± 24,93.7,80.8 ± 7.3,191 ± 27,125 ± 25
CCc1cc(C(C)=NOCc2ccc(C3CCCCC3)c(C(F)(F)F)c2)ccc1CN1CC(C(=O)O)C1 [BAF312 (Siponimod)],97.4 ± 10,124,44.2 ± 29,72.2,75.64 ± 0.57,115,93.7 ± 1.5,93.7 ± 17,111 ± 9.5
CC(O)C1C(=O)N2C(C(=O)O)=C(SC3CNC(C(=O)N(C)C)C3)C(C)C12 (configuration not stated) [Meropenem],103 ± 7,106,87.1 ± 6.1,95.1,98.6 ± 2.3,103,73.2 ± 6.8,83.4 ± 4.6,112 ± 5.1
CC(=O)NCC1CN(c2ccc(N3CCOCC3)c(F)c2)C(=O)O1 (configuration not stated) [Linezolid],99.5 ± 2.9,108,93.8 ± 5.2,103,98.1 ± 3,110,81 ± 12,80.7 ± 1.3,137 ± 14
CN(C)C(=N)N=C(N)N.Cl [Metformin HCl],100 ± 14,123,92.5 ± 13,86.2,102 ± 6.9,117,82.2 ± 4.7,91.7 ± 3.1,136 ± 14
CCOC(=O)C(CCc1ccccc1)NC1CSC(c2cccs2)CN(CC(=O)O)C1=O.Cl (configuration not stated) [Temocapril HCl],80.7 ± 40,103,106 ± 31,82.3,116 ± 9.8,101,88.7 ± 3.7,99 ± 12,114 ± 13
CC(C)(O/N=C(\C(=O)N[C@@H]1C(=O)N2C(C(=O)[O-])=C(C[n+]3ccccc3)CS[C@H]12)c1csc(N)n1)C(=O)O [Ceftazidime],101 ± 17,98.6,97.7 ± 0.81,81.6,119 ± 8.4,149,120 ± 15,120 ± 3.6,99.7 ± 8.2
CCOc1nc2cccc(C(=O)O)c2n1Cc1ccc(-c2ccccc2-c2nc(=O)o[nH]2)cc1 [Azilsartan],79.7 ± 44,142,84.8 ± 13,92,99.8 ± 2.6,96.2,83.3 ± 7.1,97.9 ± 13,97.5 ± 2.2
COC(=O)C(Cc1ccccc1)NC(=O)C(N)CC(=O)O (configuration not stated) [Aspartame],120 ± 6.8,152,104 ± 3.9,119,161 ± 4.4,117,100 ± 21,131 ± 23,128 ± 6.7
CN1C2=CC(=O)C(=NNC(N)=O)C=C2CC1S(=O)(=O)[O-].[Na+] (configuration not stated) [Carbazochrome sodium sulfonate (AC-17)],99.8 ± 0.3,129,105.4 ± 0.44,94.6,81 ± 18,124,99 ± 19,99.4 ± 21,134 ± 9.7
CC1CC(OC(=O)C(O)c2ccccc2)CC(C)(C)C1 (configuration not stated) [Cyclandelate],110 ± 9.8,122,87.6 ± 4.9,89.1,73.5 ± 14,113,80.8 ± 14,93.3 ± 10,95.91 ± 0.5
COC(=O)C1=C(C)NC(C)=C(C(=O)OCC(C)C)C1c1ccccc1[N+](=O)[O-] (configuration not stated) [Nisoldipine],98.3 ± 32,109,27.4 ± 1.6,74,93.1 ± 39,180,84.1 ± 5.2,88.6 ± 17,123 ± 16
Nc1ccn(CC(CO)OCP(=O)(O)O)c(=O)n1.O.O (configuration not stated) [Cidofovir dihydrate],120 ± 9.9,136,109 ± 42,94.7,152 ± 12,96.8,88 ± 0.94,97 ± 24,81 ± 1.9
CN(C)CCC(c1ccccc1)c1ccccn1.O=C(O)C=CC(=O)O (configuration not stated) [Pheniramine Maleate],111 ± 10,123,108 ± 34,101,94.008 ± 0.0093,132,117 ± 27,97.8 ± 24,124 ± 14
CC(=O)OC1CC2CCC3C(CCC4(C)C3CC([N+]3(C)CCCCC3)C4OC(C)=O)C2(C)CC1N1CCCCC1.[Br-] (configuration not stated) [Vecuronium Bromide],84.7 ± 11,146,90.5 ± 0.71,105,110 ± 14,93.9,87.7 ± 8.1,80.9 ± 7.3,155 ± 3.4

Compound,cell viability (HCI01),cell viability (HCI03),cell viability (HCI09),cell viability (HCI11),cell viability (HCI13),cell viability (HCI16),cell viability (UCD52),cell viability (WHIM2),cell viability (WHIM30)
O=C([O-])Cc1ccccc1Nc1c(Cl)cccc1Cl.[K+] [Diclofenac Potassium],117 ± 9.3,106,100 ± 24,100,65.9 ± 1.7,114,73.8 ± 2.9,109 ± 28,117 ± 39
c1cc(CN2CCCNCCNCCCNCC2)ccc1CN1CCCNCCNCCCNCC1 [Plerixafor (AMD3100)],99.4 ± 11,86.8,92.6 ± 9.3,84.7,85.1 ± 4.1,87.9,92.3 ± 9.7,73 ± 11,110 ± 12
O=C1CCC(N2C(=O)c3ccccc3C2=O)C(=O)N1 (configuration not stated) [Thalidomide],144 ± 7.8,129,101 ± 4.3,103,129 ± 15,114,102 ± 4.3,103 ± 19,145 ± 15
CC(C)(C)c1nc(-c2cccc(NS(=O)(=O)c3c(F)cccc3F)c2F)c(-c2ccnc(N)n2)s1,118 ± 12,125,98.9 ± 1.2,119,187 ± 54,73.6,122 ± 12,116 ± 4.4,91.4 ± 15
CCN1CCCC1CNC(=O)c1cc(S(N)(=O)=O)ccc1OC (configuration not stated) [Levosulpiride],127 ± 9.1,126,99.33 ± 0.17,98.2,77.9 ± 5.7,134,93.9 ± 1.6,109 ± 7.3,100 ± 7.4
Nc1ncn(C2CC(O)C(CO)O2)c(=O)n1 (configuration not stated),145 ± 29,140,96 ± 13,108,126 ± 12,123,136 ± 30,105 ± 16,189 ± 7.4
COC(=O)NC(C(=O)NC(Cc1ccccc1)C(O)CN(Cc1ccc(-c2ccccn2)cc1)NC(=O)C(NC(=O)OC)C(C)(C)C)C(C)(C)C.O=S(=O)(O)O (configuration not stated),134 ± 8.2,135,74.8 ± 2.8,140,100 ± 5.6,138,113 ± 14,90 ± 6.2,148 ± 31
CCCN1CCCCC1C(=O)Nc1c(C)cccc1C.Cl.O (configuration not stated) [Ropivacaine hydrochloride monohydrate],86.9 ± 16,116,105 ± 16,96.1,110.3 ± 0.64,117,96.2 ± 12,90.8 ± 14,100 ± 9.1
CN(C)CCC(c1ccc(Cl)cc1)c1ccccn1.O=C(O)C=CC(=O)O (configuration not stated) [Chlorpheniramine Maleate],157 ± 40,115,108 ± 13,97,178 ± 38,126,79.7 ± 2.5,82.8 ± 11,127 ± 12
CN(Cc1ccc(C(C)(C)C)cc1)Cc1cccc2ccccc12.Cl [Butenafine HCl],104 ± 1.5,99.2,117 ± 19,104,72.7 ± 4.7,151,81.4 ± 2.7,56.2 ± 12,142 ± 3.3
O=C1C(=O)c2ccccc2C(O)=C1C1CCC(c2ccc(Cl)cc2)CC1 (configuration not stated) [Atovaquone],81.6 ± 34,82.3,27.7 ± 4.7,54.9,50 ± 1.9,116,78.9 ± 15,99.7 ± 8.7,72.4 ± 1.9
CN(CC/C=C1C2=CC=CC=C2C=CC3=CC=CC=C3\1)C.Cl [Cyclobenzaprine HCl],98.1 ± 17,95.1,73.5 ± 0.81,84.5,131 ± 4.4,92.3,76.4 ± 0.93,89.6 ± 14,89.9 ± 1.5
NC1CN(c2c(F)cc3c(=O)c(C(=O)O)cn(C4CC4F)c3c2Cl)CC12CC2.O (configuration not stated) [Sitafloxacin Hydrate],83.3 ± 48,95.5,111 ± 13,90.5,116.6 ± 0.93,122,88.8 ± 9.9,95.6 ± 27,119 ± 4.7
O=C1Cc2cc(CCN3CCN(c4nsc5ccccc45)CC3)c(Cl)cc2N1 [Ziprasidone],98.1 ± 6.7,102,82.1 ± 4.3,96.1,95.4 ± 36,67.2,86.8 ± 2,95.6 ± 6.5,100 ± 20
C=CCc1cc(OC)c(O)c(C(=O)NCCO)c1 [Alibendol],98.3 ± 18,139,107 ± 17,110,68 ± 5,133,109 ± 3.4,115 ± 23,138 ± 20
Cc1ccc(=O)n(-c2ccccc2)c1 [Pirfenidone],92.4 ± 3,99.8,103 ± 26,89.4,106 ± 4.5,91.3,85.5 ± 5.1,97 ± 15,111 ± 11
Nc1ccn(C2CSC(CO)O2)c(=O)n1 (configuration not stated) [Lamivudine],106 ± 17,130,94.9 ± 7.3,107,124 ± 7.9,95.2,87.7 ± 6.8,94.3 ± 11,84.4 ± 12
CC(C)CC(N)=O [Isovaleramide],103 ± 22,132,97.6 ± 3.4,98.5,104 ± 13,94.6,99.9 ± 2,98.5 ± 13,96.1 ± 7.9
CCN(CC)CCOC(=O)C(c1ccccc1)c1ccccc1.Cl [Adiphenine HCl],93.1 ± 17,129,99.2 ± 22,94.9,57.1 ± 3.2,110,92.2 ± 7.6,92.4 ± 9.5,117 ± 17
